{"source": "PubChem BioAssay AID2061166", "about": "(Soto Lab, Mitchell Center for Alzheimers Disease and …, 2025)", "note": "A number with no mark means an inactive call. Activity calls are given as the source filed them.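 The calls were made as follows: active = mean tau seeding fluorescence area under 1% of vehicle, meaning inhibition above a set limit; inactive = the rest.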", "data": [{"molecular_target": "Microtubule-associated protein tau (Homo sapiens) (UniProt P10636)", "sequence (P10636 whole entry, looked up)": "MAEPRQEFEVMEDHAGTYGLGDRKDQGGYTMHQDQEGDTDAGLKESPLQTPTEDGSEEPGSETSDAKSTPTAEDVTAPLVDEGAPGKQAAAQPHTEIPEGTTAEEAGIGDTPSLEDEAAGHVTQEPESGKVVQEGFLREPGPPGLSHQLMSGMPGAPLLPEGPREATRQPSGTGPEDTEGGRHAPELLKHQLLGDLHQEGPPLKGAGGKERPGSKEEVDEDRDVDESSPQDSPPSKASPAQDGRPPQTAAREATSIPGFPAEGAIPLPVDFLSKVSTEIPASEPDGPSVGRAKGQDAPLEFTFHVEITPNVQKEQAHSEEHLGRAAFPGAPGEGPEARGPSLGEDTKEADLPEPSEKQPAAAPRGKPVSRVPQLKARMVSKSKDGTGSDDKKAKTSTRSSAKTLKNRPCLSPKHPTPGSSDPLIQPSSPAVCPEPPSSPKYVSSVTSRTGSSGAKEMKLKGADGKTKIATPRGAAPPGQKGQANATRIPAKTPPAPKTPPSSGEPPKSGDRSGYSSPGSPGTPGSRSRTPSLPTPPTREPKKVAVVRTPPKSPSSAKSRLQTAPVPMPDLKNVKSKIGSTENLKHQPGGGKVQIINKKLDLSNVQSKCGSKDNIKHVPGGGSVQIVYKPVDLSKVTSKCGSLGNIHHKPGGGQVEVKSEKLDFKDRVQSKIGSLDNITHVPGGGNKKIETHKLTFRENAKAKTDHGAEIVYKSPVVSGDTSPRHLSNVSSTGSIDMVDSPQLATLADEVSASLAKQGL", "test": "blockers of AD brain-seeded tau fibril growth – biochemical, seed amplification, ThT fluorescence, primary screen (AID 2061166)", "conditions": "Recombinant tau seeded by AD brain, ThT fluorescence AUC; at 100 µM; stronger effect = higher value", "values": [{"smiles": "CNc1ccc2nc3ccc(=[N+](C)C)cc-3sc2c1", "inhibition": "100% (active)"}, {"smiles": "CC1(C)OC2COC3(COS(N)(=O)=O)OC(C)(C)OC3C2O1", "note": "(stereo not drawn)", "inhibition": "20.5%"}, {"smiles": "Cc1ccc(Nc2nccc(N(C)c3ccc4c(C)n(C)nc4c3)n2)cc1S(N)(=O)=O", "inhibition": "-1.27%"}, {"smiles": "COc1ccc2[nH]cc(CCNC(C)=O)c2c1", "inhibition": "-15.9%"}, {"smiles": "CC1=NN(c2ccccc2)C(=O)C1", "inhibition": "48.4%"}, {"smiles": "C#CCC(Cc1cnc2nc(N)nc(N)c2n1)c1ccc(C(=O)NC(CCC(=O)O)C(=O)O)cc1", "note": "(stereo not drawn)", "inhibition": "-3.35%"}, {"smiles": "COc1cc(C(=O)NCc2ccc(OCCN(C)C)cc2)cc(OC)c1OC", "inhibition": "10.7%"}, {"smiles": "Oc1ccc(/C=C/c2cc(O)cc(O)c2)cc1", "inhibition": "16.9%"}, {"smiles": "COc1cc2nc(N(C)CCCNC(=O)C3CCCO3)nc(N)c2cc1OC", "note": "(stereo not drawn)", "inhibition": "17.4%"}, {"smiles": "CO/N=C(\\C(=O)NC1C(=O)N2C(C(=O)[O-])=C(C[N+]3(C)CCCC3)CSC12)c1csc(N)n1", "note": "(stereo not drawn)", "inhibition": "53.1%"}, {"smiles": "O=c1cc(-c2ccccc2)oc2cc(O)c(O)c(O)c12", "inhibition": "97.6%"}, {"smiles": "Cc1ccc(C(C)C)cc1O", "inhibition": "10.5%"}, {"smiles": "Nc1ccccc1NC(=O)c1ccc(CNC(=O)OCc2cccnc2)cc1", "inhibition": "-34.7%"}, {"smiles": "Nc1nc(Cl)nc2c1ncn2C1CC(O)C(CO)O1", "note": "(stereo not drawn)", "inhibition": "-52.8%"}, {"smiles": "Cn1cnc2c(F)c(Nc3ccc(Br)cc3Cl)c(C(=O)NOCCO)cc21", "inhibition": "-4.66%"}, {"smiles": "NC(=O)NO", "inhibition": "-49.7%"}, {"smiles": "O=C(O)c1cc(-c2ccccc2)nc2ccccc12", "inhibition": "3.74%"}, {"smiles": "CN(C)CC(c1ccc(O)cc1)C1(O)CCCCC1", "note": "(stereo not drawn)", "inhibition": "15.1%"}, {"smiles": "OCCOCCN1CCN(C2=Nc3ccccc3Sc3ccccc32)CC1", "inhibition": "22.2%"}, {"smiles": "CN(C)c1ccc(C=CC=O)cc1", "inhibition": "37.8%"}, {"smiles": "NC(=O)OCC(COC(N)=O)c1ccccc1", "inhibition": "-8.84%"}, {"smiles": "CC(C)(C)c1cc(C(C)(C)C)c(NC(=O)c2c[nH]c3ccccc3c2=O)cc1O", "inhibition": "-88.7%"}, {"smiles": "CNS(=O)(=O)CCc1ccc2[nH]cc(C3CCN(C)CC3)c2c1", "inhibition": "-30.8%"}, {"smiles": "CN(C)CCCN1c2ccccc2Sc2ccc(Cl)cc21", "inhibition": "25.9%"}, {"smiles": "COc1ccc(C2CNC(=O)C2)cc1OC1CCCC1", "note": "(stereo not drawn)", "inhibition": "16.3%"}, {"smiles": "COC1CC2CCC(C)C(O)(O2)C(=O)C(=O)N2CCCCC2C(=O)OC(C(C)CC2CCC(OCCO)C(OC)C2)CC(=O)C(C)/C=C(\\C)C(O)C(OC)C(=O)C(C)CC(C)/C=C/C=C/C=C/1C", "note": "(stereo not drawn)", "inhibition": "19.2%"}, {"smiles": "CC(C)COc1ccc(CNC(=O)N(Cc2ccc(F)cc2)C2CCN(C)CC2)cc1", "inhibition": "-91.6%"}, {"smiles": "Cc1nc2c([nH]1)CCN(C(=O)c1ccc(NC(=O)c3ccccc3-c3ccccc3)cc1)c1ccccc1-2", "inhibition": "6.08%"}, {"smiles": "Oc1cc(O)c2c(c1)OC(c1ccc(O)c(O)c1)C(O)C2", "note": "(stereo not drawn)", "inhibition": "88.6%"}, {"smiles": "O=c1c(-c2ccc(O)cc2)coc2cc(O)cc(O)c12", "inhibition": "-59.4%"}, {"smiles": "CC1OC(OCC2OC(Oc3c(-c4ccc(O)c(O)c4)oc4cc(O)cc(O)c4c3=O)C(O)C(O)C2O)C(O)C(O)C1O", "note": "(stereo not drawn)", "inhibition": "28.7%"}, {"smiles": "Cc1c(C(=O)NN2CCCCC2)nn(-c2ccc(Cl)cc2Cl)c1-c1ccc(Cl)cc1", "inhibition": "50.7%"}, {"smiles": "Nc1c2c(nc3ccccc13)CCCC2", "inhibition": "20.6%"}]}]}
